# The whole screen tested about 220,000 compounds, of which about 1,600 (0.73%) were called active.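 Rule for the calls: active = mean inhibition across duplicate retests at 20 µM reaching about 50% (limit read from the data); inactive = the rest, inconclusive results apart.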 The sample as a whole holds a higher share of actives than the screen did.
# Target: Runt-related transcription factor 1 (Homo sapiens) + Core-binding factor subunit beta (Homo sapiens) (UniProt Q01196+Q13951)
# Assay: inhibitors of RUNX1 Runt–CBFb-SMMHC binding, primary screen, biochemical, FRET, Cerulean-Runt, Venus-CBFb-SMMHC, uHTS (AID 1434);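 note: 0% = DMSO wells and 100% = wells with excess untagged CBFb-SMMHC; inhibitors lower the FRET ratio by blocking Runt binding to CBFb-SMMHC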
# Settings: Cerulean-Runt/Venus-CBFb-SMMHC FRET ratio 530/480, 1 h, at 20 µM, stronger effect = higher value
# Runt-related transcription factor 1 (Homo sapiens) + Core-binding factor subunit beta (Homo sapiens), sequence (Q01196 whole entry, looked up): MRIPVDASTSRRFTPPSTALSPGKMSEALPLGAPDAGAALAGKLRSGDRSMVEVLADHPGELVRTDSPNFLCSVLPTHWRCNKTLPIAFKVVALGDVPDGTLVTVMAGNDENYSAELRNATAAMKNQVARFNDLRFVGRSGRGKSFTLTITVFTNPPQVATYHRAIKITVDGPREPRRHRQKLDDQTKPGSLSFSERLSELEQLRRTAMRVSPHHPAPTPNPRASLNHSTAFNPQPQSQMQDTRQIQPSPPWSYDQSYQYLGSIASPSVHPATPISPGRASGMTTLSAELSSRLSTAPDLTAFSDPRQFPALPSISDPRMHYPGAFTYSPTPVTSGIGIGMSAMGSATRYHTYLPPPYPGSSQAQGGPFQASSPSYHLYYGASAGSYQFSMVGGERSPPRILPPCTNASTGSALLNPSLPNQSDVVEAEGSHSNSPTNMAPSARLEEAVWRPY
# Runt-related transcription factor 1 (Homo sapiens) + Core-binding factor subunit beta (Homo sapiens), sequence (Q13951 whole entry, looked up): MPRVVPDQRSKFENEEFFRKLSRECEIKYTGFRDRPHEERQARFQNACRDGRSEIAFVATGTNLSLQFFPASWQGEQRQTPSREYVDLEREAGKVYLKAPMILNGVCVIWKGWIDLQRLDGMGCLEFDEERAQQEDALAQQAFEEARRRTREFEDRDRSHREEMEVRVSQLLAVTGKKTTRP
SMILES,inhibition,inhibition (retest duplicate average) [%]
Cc1ccccc1Cn1c(=O)[nH]c2ccccc21,-2% (inactive),
COc1ccc(CCn2c(-c3ccco3)nc3nc4ccccc4nc32)cc1OC,-7.1% (inactive),
CSc1nnc(-c2ccncc2)n1CCCN1CCCC1=O,5.9% (inactive),
CCCCNC(=O)CCNC(=O)c1ccc(C(C)(C)C)cc1,-0.2% (inactive),
O=C(CSc1ncn[nH]1)Nc1nsc(-c2ccccc2)n1,3.7% (inactive),
COc1ccc(CCNC2=C(Cl)C(=O)N(Cc3ccccc3)C2=O)cc1OC,92.2% (active),70.6
Nc1[nH][nH]c(=O)c1N=Nc1ccc2c(c1)OCO2,-0.1% (inactive),
NC(=O)c1c(NC(=O)CSc2nc(N)cc(=O)[nH]2)sc2c1CCCC2,-8.6% (inactive),
CC(C)(C)c1ccc(C(=O)NCCn2c(N)c(C#N)c3nc4ccccc4nc32)cc1,114% (active),128
CN1CCNC(=O)C1CC(=O)N1CC=C(c2ccc(F)cc2)CC1 (stereo unspecified),-7.4% (inactive),
CCOC(=O)C1=C(c2ccccc2)NC(=S)NC1c1ccc(Cl)cc1 (stereo unspecified),-1.3% (inactive),
O=C(COc1cccc(F)c1)Oc1ccc(C(=O)c2ccccc2)cc1,0.2% (inactive),
Cc1cc(C)n(C(=O)CCNC(=O)c2ccccc2Cl)n1,8.8% (inactive),
Cc1cc(=O)[nH]c2nnnn12,-4.2% (inactive),
Cc1ccc(S(=O)(=O)c2c(N)n(C)c3nc4ccccc4nc23)cc1,22% (inactive),
Cc1cc(C#N)c(SCC(N)=O)nc1-c1ccc(F)cc1,14.7% (inactive),
COc1ccc2oc(=O)c(C(=O)O)cc2c1,1.6% (inactive),
Cn1nnc(NC(=S)NC(=O)c2ccccc2)n1,-0.2% (inactive),
COCC(C)OC(=O)c1c(N)n(CCCN2CCOCC2)c2nc3ccccc3nc12 (stereo unspecified),109% (active),129
O=C(CN1CCN(S(=O)(=O)/C=C/c2ccccc2)CC1)Nc1ccc(N2CCOCC2)cc1,1.4% (inactive),
Cc1cc(C)c2c3c(sc2n1)C(c1ccccc1)C(C#N)=C(N)O3 (stereo unspecified),113% (active),141
CCOC(=O)Cc1csc(SCc2cc(=O)oc3cc(O)ccc23)n1,121% (active),114
c1ccc(-n2nnnc2-c2cccnc2)cc1,-4.7% (inactive),
Cc1c(CCOC(=O)c2cc([N+](=O)[O-])ccc2Cl)sc[n+]1CCCCS(=O)(=O)[O-],-0.3% (inactive),
O=C(CC1CCCCC1)NCc1ccc(F)cc1,-2% (inactive),
FC(F)(F)c1ccc(-n2cn[nH]c2=S)cc1,3.3% (inactive),
